Test results: PubChem BioAssay AID779 (Sanford-Burnham Center for Chemical Genomics, 2007)
Values without a mark were called inactive. How the calls were made is not given here.

Assay: placental alkaline phosphatase inhibitors, dose response, counter-screen, biochemical, colorimetric (AID 779)
Conditions: PLAP counter-screen, colorimetric OD read-out

**Q.** For `COc1ccc(NC2=Nc3ccccc3N3C2=Nc2c(c(C)nn2-c2ccc(C)cc2)C3c2cccnc2)cc1` (stereo not given), which IC50 is on record?
**A.** The IC50 was greater than 50 µM.

**Q.** For `O=C(c1ccc2c(=O)n(Cc3ccc4c(c3)OCO4)c(=S)[nH]c2c1)N1CCCCC1`, which IC50 is on record?
**A.** The IC50 was greater than 50 µM.

**Q.** With `CC(C)C1Cc2c(C#N)c(N)sc(=S)c2CO1` (stereo not given) as the molecule, how does the IC50 read?
**A.** The IC50 was greater than 50 µM.

**Q.** Which IC50 does the source give for `CCCCCCOC(=O)C(C#N)c1nc2ccccc2nc1N1CCN(CC)CC1` (stereo not given) here?
**A.** The IC50 was greater than 50 µM.

**Q.** Which IC50 does the source give for `O=C1CCCC2=C1C(c1ccco1)Nc1ccc3ccccc3c12` (stereo not given) here?
**A.** The IC50 was greater than 50 µM.

**Q.** For `Cc1ccc(-n2c(C)nc3oc4ccccc4c(=O)c3c2=O)cc1`, which IC50 is on record?
**A.** Its IC50 is greater than 50 µM.

**Q.** With `C=CCn1c(SCC(=O)Nc2ncc(Cc3cc(C(F)(F)F)ccc3Cl)s2)nnc1-c1ccncc1` as the molecule, how does the IC50 read?
**A.** Its IC50 is greater than 50 µM.

**Q.** With `Oc1c(C=C2N=c3ccccc3=N2)sc(=S)n1-c1ccc(F)cc1` as the molecule, how does the IC50 read?
**A.** The IC50 was greater than 50 µM.

**Q.** For `O=[N+]([O-])c1ccc(N2N=C(c3ccco3)CC2c2ccccc2)cc1` (stereo not given), which IC50 is on record?
**A.** Its IC50 is greater than 50 µM.

**Q.** With `CN(C)c1ccc(/C=C/C(=O)c2cccc(Br)c2)cc1` as the molecule, how does the IC50 read?
**A.** The IC50 was greater than 50 µM.

**Q.** Which IC50 does the source give for `CCN(CC)C(=O)CSc1nc2cc(OC)c(OC)cc2c(=O)n1Cc1ccc(Cl)cc1` here?
**A.** Its IC50 is greater than 50 µM.

**Q.** For `CSc1ccccc1N=Cc1nc(-c2ccccc2)oc1O`, which IC50 is on record?
**A.** The IC50 was greater than 50 µM.

**Q.** With `CCCCn1nc(-c2ccccc2)c2nc3ccccc3nc21` as the molecule, how does the IC50 read?
**A.** The IC50 was greater than 50 µM.

**Q.** For `COc1cccc(C2(CSc3nnc(-c4cc(OC)c(OC)c(OC)c4)o3)OCCO2)c1`, which IC50 is on record?
**A.** The IC50 was greater than 50 µM.

**Q.** With `COc1cc(C(Nc2ccccn2)c2ccc3ccc(C)nc3c2O)cc(OC)c1O` (stereo not given) as the molecule, how does the IC50 read?
**A.** The IC50 was greater than 50 µM.
